# Active and inactive are the calls of the source. The call rests on the fitted dose curve.
# Target: Catechol O-methyltransferase (Homo sapiens) (UniProt P21964)
# Assay: Confirmatory Screen for Target Class Profiling of Small Molecule Inhibitors of Methyltransferases (AID 1745852); on activity change, negative = inhibition: on the % scale 0 is the no-effect control and ±100 the full control effect
# Settings: MTase-Glo luminescence, SAH detection, recombinant enzyme; measured here: COMT max response; stronger effect = lower value
# Potency means the concentration at half of the fitted maximal effect.
# Chain of Catechol O-methyltransferase (Homo sapiens) (P21964 whole entry, looked up): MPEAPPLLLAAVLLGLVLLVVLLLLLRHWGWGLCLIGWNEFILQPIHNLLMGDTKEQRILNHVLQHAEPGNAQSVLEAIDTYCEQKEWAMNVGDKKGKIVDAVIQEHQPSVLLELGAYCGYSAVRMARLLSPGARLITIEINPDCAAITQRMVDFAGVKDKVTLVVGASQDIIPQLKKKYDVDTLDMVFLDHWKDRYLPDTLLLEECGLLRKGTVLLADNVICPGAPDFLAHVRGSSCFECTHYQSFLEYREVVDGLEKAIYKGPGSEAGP
row,Structure (SMILES),activity [%]
1,Cn1nccc1-c1cc2c(cn1)CN(Cc1ccncc1)CCN2,1.75
2,O=C(OCc1ccccc1)N1CCOCC12CCN(Cc1c[nH]c3ccccc13)CC2,6.86
3,COCc1nc2nc(-c3ccccc3)c(-c3ccc(O)c(F)c3)cc2n1C,-38
4,COC(=O)C(Cc1c[nH]c2ccccc12)NC(=O)c1ccccc1Br (stereo not given),-2.16
5,COc1cncc(Nc2ncc(-c3ccccc3OC)c3c2OCC3)c1,0.728
6,CCCn1c(=O)c2ccccc2n2c(=O)n(CC(=O)c3cc(C)ccc3C)nc12,1.84
7,CC(C)c1ccc(NC(=O)Cn2c(=O)oc3cc(S(=O)(=O)NCc4ccccc4)ccc32)cc1,0
8,O=C(N[C@H](C1CCNCC1)C1CC(O)C1)c1ccc2nccnc2c1 (stereo not given in full),-0.82
9,COc1ncccc1-c1nccn2c(C3CN(Cc4ccccc4O)C3)ncc12,2.23
10,CCc1ccc(N2C(=O)c3cc4sccc4n3CC2(C)C(=O)NC2CCCCCC2)cc1 (stereo not given),-4.01
11,COc1cc(F)ccc1-c1cc(-c2ccc(=O)[nH]c2)c2cncn2c1,-95.1
12,CC(CNC(=O)CCc1nnc2n(Cc3ccc(F)cc3)c(=O)c3ccccc3n12)c1ccccc1 (stereo not given),-6.68
13,O=c1c2ccccc2n2c(-c3ccc(F)c(F)c3)nnc2n1Cc1ccccc1Cl,-2.11
14,Cn1c(C(=O)NCCN2CCCCC2)cc2c1CCN(Cc1cccc(F)c1)C2,7.65
15,Cc1ccc(S(=O)(=O)c2nnn3c2nc(N2CCC(N4CCCCC4)CC2)c2ccccc23)cc1C,-1.85
16,COCCn1ccc2c(C3=CCOCC3)nc(-c3cccc4[nH]ccc34)cc21,-2.42
17,O=C(NCc1ccc(Cl)cc1)c1ccc2c(=O)nc3c(-c4ccccc4F)n[nH]n3c2c1,-4.08
18,O=C(NCc1ccc2c(c1)OCO2)c1sc(=S)n2c1[nH]c(=O)c1ccccc12,-46.4
19,O=C(NCCc1ccc(Cl)cc1)c1ccc2c(=O)[nH]c3c(C(=O)NCC4CCCO4)sc(=S)n3c2c1 (stereo not given),-36.2
20,O=C(CCc1nnc2n(Cc3ccc(Cl)cc3)c(=O)c3ccccc3n12)NCCN1CCCC1,4.15

row,Structure (SMILES),activity [%]
1,c1ccc(CO[C@H]2COCCN(c3nc4ccccc4o3)C2)cc1,1.17
2,CCOC(=O)CC1(NC(=O)N2CCn3cccc3C2Cc2ccccc2)CCCCC1 (stereo not given),2.42
3,COc1cccc(NC(=O)Cn2c(=O)oc3cc(S(=O)(=O)N4CCCC4)ccc32)c1,3.1
4,CCCC1=Nc2cc(C(=O)NCCCN3CCCCC3CC)ccc2Sc2ccc(C)cc21 (stereo not given),-2.37
5,Cc1ccc(Cn2c(=O)c3ccccc3n3c(CCC(=O)NCCCN4CCN(C)CC4)nnc23)cc1,-2.75
6,Cc1ccc(NS(=O)(=O)c2ccc3[nH]c(=O)[nH]c3c2)cc1F,-8.47
7,O=C(CCc1nnc2n(Cc3ccccc3Cl)c(=O)c3ccccc3n12)N1CCC(N2CCCCC2)CC1,0
8,COc1ccccc1-c1[nH]nc2ncc(C(=O)N3CCN(Cc4ccccc4)CC3)nc12,-51.3
9,Cc1cnc(C2CC2)n1C1CCN(S(=O)(=O)c2ccc3c(c2)OCCO3)CC1,-0.0283
10,O=C(CCc1nnc2n(CCc3ccccc3)c(=O)c3ccccc3n12)N1CCN(c2ccccc2)CC1,0
11,CCNc1ncc(CN2CCN(c3ccncc3)CC2)cn1,4.09
12,O=C1COc2ccc(-c3cccc(O)c3)nc2CN1Cc1ccc(C(F)(F)F)cc1,-39
13,Cc1cccc(-c2nnc3n(CCc4ccccc4)c(=O)c4ccccc4n23)c1,-4.01
14,Cc1noc(C)c1-c1cc2c(cc(C)n2CCN(C)C)c(Nc2ccncn2)n1,-14.2
15,CCCn1c(=O)c2cc(F)ccc2n2c(SCc3c(F)cccc3Cl)nnc12,4.81
16,CN(C)c1nc2c(c(N3C[C@@H](CN4CCCC4)[C@@H](CO)C3)n1)CCCC2,4.35
17,O=C(CCc1nnc2n(Cc3ccc(F)cc3)c(=O)c3ccccc3n12)NCCN1CCCC1,-4.07
18,Cc1ccc(C(=O)O)c2c1N[C@@H](c1ccc(Cl)cc1)[C@H]1CC=C[C@@H]21,2.12
19,CCN(CC)CCNC(=O)CCc1nnc2n(CCc3ccccc3)c(=O)c3ccccc3n12,-2.93
20,COc1ccc(OC)c(CN2CCNc3cc(-c4ccnc(C)c4)ncc3C2)c1,6.21

# Target: Guanidinoacetate N-methyltransferase (Homo sapiens) (UniProt Q14353)
# Assay: as above
# Settings: MTase-Glo luminescence, SAH detection, recombinant enzyme; activity change, negative = inhibition: at 57.3 µM (top of the series) unless noted; series mostly up to 57.3 µM
Structure (SMILES),"activity change, negative = inhibition",Potency
Cn1nccc1-c1cc2c(cn1)CN(Cc1ccncc1)CCN2,1.99% [at 85.7 µM],–
O=C(OCc1ccccc1)N1CCOCC12CCN(Cc1c[nH]c3ccccc13)CC2,9.15% [at 85.7 µM],–
COCc1nc2nc(-c3ccccc3)c(-c3ccc(O)c(F)c3)cc2n1C,–,39.3 µM (active)
COC(=O)C(Cc1c[nH]c2ccccc12)NC(=O)c1ccccc1Br (stereo not given),0%,–
COc1cncc(Nc2ncc(-c3ccccc3OC)c3c2OCC3)c1,2.22% [at 85.7 µM],–
CCCn1c(=O)c2ccccc2n2c(=O)n(CC(=O)c3cc(C)ccc3C)nc12,0%,–
CC(C)c1ccc(NC(=O)Cn2c(=O)oc3cc(S(=O)(=O)NCc4ccccc4)ccc32)cc1,0%,–
O=C(N[C@H](C1CCNCC1)C1CC(O)C1)c1ccc2nccnc2c1 (stereo not given in full),1.16%,–
COc1ncccc1-c1nccn2c(C3CN(Cc4ccccc4O)C3)ncc12,2.06% [at 85.7 µM],–
CCc1ccc(N2C(=O)c3cc4sccc4n3CC2(C)C(=O)NC2CCCCCC2)cc1 (stereo not given),0.902%,–
COc1cc(F)ccc1-c1cc(-c2ccc(=O)[nH]c2)c2cncn2c1,-5.99% [at 85.7 µM],–
CC(CNC(=O)CCc1nnc2n(Cc3ccc(F)cc3)c(=O)c3ccccc3n12)c1ccccc1 (stereo not given),-2.31%,–
O=c1c2ccccc2n2c(-c3ccc(F)c(F)c3)nnc2n1Cc1ccccc1Cl,0%,–
Cn1c(C(=O)NCCN2CCCCC2)cc2c1CCN(Cc1cccc(F)c1)C2,15.7%,–
Cc1ccc(S(=O)(=O)c2nnn3c2nc(N2CCC(N4CCCCC4)CC2)c2ccccc23)cc1C,0%,–
COCCn1ccc2c(C3=CCOCC3)nc(-c3cccc4[nH]ccc34)cc21,-9.46% [at 85.7 µM],–
O=C(NCc1ccc(Cl)cc1)c1ccc2c(=O)nc3c(-c4ccccc4F)n[nH]n3c2c1,-1.1%,–
O=C(NCc1ccc2c(c1)OCO2)c1sc(=S)n2c1[nH]c(=O)c1ccccc12,–,27.1 µM (active)
O=C(NCCc1ccc(Cl)cc1)c1ccc2c(=O)[nH]c3c(C(=O)NCC4CCCO4)sc(=S)n3c2c1 (stereo not given),–,27.1 µM (active)
O=C(CCc1nnc2n(Cc3ccc(Cl)cc3)c(=O)c3ccccc3n12)NCCN1CCCC1,1.71%,–

Structure (SMILES),"activity change, negative = inhibition",Potency
c1ccc(CO[C@H]2COCCN(c3nc4ccccc4o3)C2)cc1,2.9% [at 85.7 µM],–
CCOC(=O)CC1(NC(=O)N2CCn3cccc3C2Cc2ccccc2)CCCCC1 (stereo not given),–,inactive
COc1cccc(NC(=O)Cn2c(=O)oc3cc(S(=O)(=O)N4CCCC4)ccc32)c1,0.138%,–
CCCC1=Nc2cc(C(=O)NCCCN3CCCCC3CC)ccc2Sc2ccc(C)cc21 (stereo not given),6.53%,–
Cc1ccc(Cn2c(=O)c3ccccc3n3c(CCC(=O)NCCCN4CCN(C)CC4)nnc23)cc1,-1.36%,–
Cc1ccc(NS(=O)(=O)c2ccc3[nH]c(=O)[nH]c3c2)cc1F,-6.18%,–
O=C(CCc1nnc2n(Cc3ccccc3Cl)c(=O)c3ccccc3n12)N1CCC(N2CCCCC2)CC1,0.582%,–
COc1ccccc1-c1[nH]nc2ncc(C(=O)N3CCN(Cc4ccccc4)CC3)nc12,–,35 µM (active)
Cc1cnc(C2CC2)n1C1CCN(S(=O)(=O)c2ccc3c(c2)OCCO3)CC1,-2.25%,–
O=C(CCc1nnc2n(CCc3ccccc3)c(=O)c3ccccc3n12)N1CCN(c2ccccc2)CC1,0%,–
CCNc1ncc(CN2CCN(c3ccncc3)CC2)cn1,1.98%,–
O=C1COc2ccc(-c3cccc(O)c3)nc2CN1Cc1ccc(C(F)(F)F)cc1,-7.53% [at 85.7 µM],–
Cc1cccc(-c2nnc3n(CCc4ccccc4)c(=O)c4ccccc4n23)c1,–,inactive
Cc1noc(C)c1-c1cc2c(cc(C)n2CCN(C)C)c(Nc2ccncn2)n1,-6.67% [at 85.7 µM],–
CCCn1c(=O)c2cc(F)ccc2n2c(SCc3c(F)cccc3Cl)nnc12,0.239%,–
CN(C)c1nc2c(c(N3C[C@@H](CN4CCCC4)[C@@H](CO)C3)n1)CCCC2,2.26%,–
O=C(CCc1nnc2n(Cc3ccc(F)cc3)c(=O)c3ccccc3n12)NCCN1CCCC1,-0.511%,–
Cc1ccc(C(=O)O)c2c1N[C@@H](c1ccc(Cl)cc1)[C@H]1CC=C[C@@H]21,0.676%,–
CCN(CC)CCNC(=O)CCc1nnc2n(CCc3ccccc3)c(=O)c3ccccc3n12,1.05%,–
COc1ccc(OC)c(CN2CCNc3cc(-c4ccnc(C)c4)ncc3C2)c1,6.12% [at 85.7 µM],–

# Reference: PubChem BioAssay (NCATS)
